# Reference: PubChem BioAssay (NCATS)
# Values without a mark were called inactive. Records with an inconclusive call do not appear. A call without a number means that no potency is given here. Calls of active or inactive are those of the source. Unless noted, the call rests on the fitted dose curve; in most records, active means well fitted curve in the direction sought with a large enough effect; inconclusive means small, poorly fitted or top-dose-only effect, or another doubt; inactive means no such curve, though single readings can be large; an effect the other way counts as inactive or inconclusive.
# Key:
# [1] = HepG2 viability counterscreen (readout 2: ATP content) against the NCATS DSHEA and TCM libraries (AID 1794840);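 further: HepG2 cells exposed to substances for about 24 h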
# How it was run: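 Readout 1: cellular protease activity, GF-AFC substrate (25 uM final, 30 min, fluorescence 380/510 nm). Readout 2: ATP content by CellTiter-Glo luminescence after 30 min at RT. Both follow ~24 h exposure of HepG2 cells (1,000/well) to substances.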
# [2] = biological target: Cytochrome P450 3A4 (Homo sapiens) (UniProt P08684); experiment: qHTS for inhibitors of CYP3A4 against the NCATS DSHEA and TCM libraries (AID 1919971);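 further: inhibition lowers luminescence from luciferin made by CYP3A4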
# Chain of Cytochrome P450 3A4 (Homo sapiens) (P08684 whole entry, looked up, canonical isoform): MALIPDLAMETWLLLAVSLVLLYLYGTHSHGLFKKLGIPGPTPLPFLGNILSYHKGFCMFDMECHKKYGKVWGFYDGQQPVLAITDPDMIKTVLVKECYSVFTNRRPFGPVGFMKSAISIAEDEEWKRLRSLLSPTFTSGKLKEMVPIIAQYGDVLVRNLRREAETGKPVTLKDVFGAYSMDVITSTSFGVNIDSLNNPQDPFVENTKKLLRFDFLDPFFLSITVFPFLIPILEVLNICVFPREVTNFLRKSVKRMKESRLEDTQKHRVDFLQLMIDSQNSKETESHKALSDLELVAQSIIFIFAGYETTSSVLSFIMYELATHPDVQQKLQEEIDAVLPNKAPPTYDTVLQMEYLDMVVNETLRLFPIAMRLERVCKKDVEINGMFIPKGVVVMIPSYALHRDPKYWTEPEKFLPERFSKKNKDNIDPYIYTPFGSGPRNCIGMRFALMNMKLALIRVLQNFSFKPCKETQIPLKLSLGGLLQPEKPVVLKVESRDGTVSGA
# How it was run: (§1)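 Read-out is luminescence after P450-Glo detection (30 min, RT). Before that: 15 min compound–enzyme preincubation, then 30-45 min reaction with 1x NADPH regeneration solution, substrate concentration isoform-specific.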
# [3] = biological target: Cytochrome P450 2D6 (Homo sapiens) (UniProt P10635); experiment: qHTS for inhibitors of CYP2D6 against the NCATS DSHEA and TCM libraries (AID 1919972)
# Chain of Cytochrome P450 2D6 (Homo sapiens) (P10635 whole entry, looked up): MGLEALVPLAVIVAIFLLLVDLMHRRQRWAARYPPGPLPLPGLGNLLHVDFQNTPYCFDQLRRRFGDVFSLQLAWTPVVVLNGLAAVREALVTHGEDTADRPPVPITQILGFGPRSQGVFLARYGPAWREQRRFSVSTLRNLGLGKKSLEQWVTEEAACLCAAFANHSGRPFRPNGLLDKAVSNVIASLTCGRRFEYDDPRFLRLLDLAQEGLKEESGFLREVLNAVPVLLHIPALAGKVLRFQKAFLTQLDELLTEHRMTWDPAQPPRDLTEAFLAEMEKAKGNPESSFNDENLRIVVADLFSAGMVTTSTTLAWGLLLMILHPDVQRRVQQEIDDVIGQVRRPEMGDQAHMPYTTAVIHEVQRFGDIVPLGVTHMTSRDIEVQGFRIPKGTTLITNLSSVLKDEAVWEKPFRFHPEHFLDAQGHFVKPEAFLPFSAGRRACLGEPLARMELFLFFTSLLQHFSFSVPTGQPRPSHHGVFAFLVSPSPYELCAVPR
# How it was run: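 Luminescent P450-Glo read-out of CYP2D6 turnover of a luciferin substrate after NADPH-driven reaction of 30-45 min at room temperature. Compounds were first preincubated 15 min with enzyme at titrated concentrations; quinidine was the intraplate control.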
# [4] = KB-3-1 P-gp reporter qHTS against the NCATS DSHEA and TCM libraries (AID 1919975)
# How it was run: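 Cell viability by CellTiter-Glo luminescence following ~72 h compound exposure (concentration-response). Uses parental, non-P-gp-overexpressing KB-3-1 line, 500 cells/well in DMEM/10% FBS, attached ~4 h before dosing.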
# [5] = qHTS Counterscreen for compound interference against the NCATS DSHEA and TCM libraries (AID 1919978); conditions: firefly luciferase detection reagent interference, luminescence;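 further: compounds preincubated with 1 µM D-luciferin or buffer before detection reagent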
# How it was run: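 With 1 uM D-luciferin or phosphate buffer only, compounds at final 19.5 nM–39.8 uM were incubated for 15 min at room temperature. Luciferase detection reagent was then added, and luminescence was measured after a further 30 min at room temperature.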
# [6] = Dual reporter qHTS for agonist of Pregnane X Receptor (hPXR) against the NCATS DSHEA and TCM libraries: Fluorescence readout (AID 1920058)
# How it was run: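 HepG2 hPXR-Luc, 2000 cells/well, 5 h attach; cpds ~24 h, 37 °C/5% CO2; CellTiter-Fluor 1 h; fluor. Ex/Em 405/540 nm = viability.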
# [7] = biological target: Nuclear receptor subfamily 1 group I member 2 (Homo sapiens) (UniProt O75469); experiment: Dual reporter qHTS for agonist of Pregnane X Receptor (hPXR) against the NCATS DSHEA and TCM libraries: Luminescence readout (AID 1920059)
# Chain of Nuclear receptor subfamily 1 group I member 2 (Homo sapiens) (O75469 whole entry, looked up): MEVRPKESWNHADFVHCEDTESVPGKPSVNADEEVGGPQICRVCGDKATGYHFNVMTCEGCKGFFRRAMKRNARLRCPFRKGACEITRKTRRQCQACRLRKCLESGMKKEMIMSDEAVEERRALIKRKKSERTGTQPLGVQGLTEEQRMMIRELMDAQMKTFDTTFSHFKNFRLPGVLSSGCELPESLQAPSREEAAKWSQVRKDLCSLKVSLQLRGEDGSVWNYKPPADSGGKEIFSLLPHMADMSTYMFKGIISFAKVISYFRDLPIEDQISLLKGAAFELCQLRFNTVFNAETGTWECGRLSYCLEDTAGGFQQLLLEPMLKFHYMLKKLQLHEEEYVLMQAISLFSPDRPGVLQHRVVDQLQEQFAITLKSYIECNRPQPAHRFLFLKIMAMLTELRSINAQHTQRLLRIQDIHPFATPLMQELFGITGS
# How it was run: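 hPXR-Luc HepG2 cells, 2000/well in 5% charcoal-stripped FBS medium, attached 5 h, then exposed 24 h at 37C to compounds. Viability by CellTiter-Fluor, then luciferase luminescence with ONE-Glo.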
# [8] = biological target: Nuclear receptor subfamily 1 group I member 2 (Homo sapiens) (UniProt O75469); experiment: Dual reporter qHTS for antagonist of Pregnane X Receptor (hPXR) against the NCATS DSHEA and TCM libraries: Luminescence Readout (AID 1920060);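 further: HepG2 cells carrying hPXR luciferase reporter stimulated with rifampicin at 2 µM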
# How it was run: (§2)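 hPXR-Luc HepG2 cells exposed 24 h at 37 C to compounds with 2 uM rifampicin in antagonist mode; luciferase luminescence measured by ONE-Glo, with CellTiter-Fluor viability read beforehand.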
# [9] = Dual reporter qHTS for antagonist of Pregnane X Receptor (hPXR) against the NCATS DSHEA and TCM libraries: Fluorescence Readout (AID 1920061)
# How it was run: as §2
# [10] = Viability counterscreen for agonist of constitutive androstane receptor (CAR) against the NCATS DSHEA and TCM libraries (AID 1794838);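 further: HepG2 cells with CYP2B6 reporter and hCAR plus 0.75 µM PK11195 antagonist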
# How it was run: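 Cell viability, from CellTiter-Fluor fluorescence (405/540 nm), was scored after a 24 h, 37C exposure of HepG2 cells carrying CYP2B6 reporter and hCAR to test substances in presence of 0.75 uM PK11195.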
# [11] = biological target: Cytochrome P450 2C9 (Homo sapiens) (UniProt P11712); experiment: qHTS for inhibitors of CYP2C9 against the NCATS DSHEA and TCM libraries (AID 1919973); further: potency means the concentration at half of the fitted maximal effect
# Chain of Cytochrome P450 2C9 (Homo sapiens) (P11712 whole entry, looked up): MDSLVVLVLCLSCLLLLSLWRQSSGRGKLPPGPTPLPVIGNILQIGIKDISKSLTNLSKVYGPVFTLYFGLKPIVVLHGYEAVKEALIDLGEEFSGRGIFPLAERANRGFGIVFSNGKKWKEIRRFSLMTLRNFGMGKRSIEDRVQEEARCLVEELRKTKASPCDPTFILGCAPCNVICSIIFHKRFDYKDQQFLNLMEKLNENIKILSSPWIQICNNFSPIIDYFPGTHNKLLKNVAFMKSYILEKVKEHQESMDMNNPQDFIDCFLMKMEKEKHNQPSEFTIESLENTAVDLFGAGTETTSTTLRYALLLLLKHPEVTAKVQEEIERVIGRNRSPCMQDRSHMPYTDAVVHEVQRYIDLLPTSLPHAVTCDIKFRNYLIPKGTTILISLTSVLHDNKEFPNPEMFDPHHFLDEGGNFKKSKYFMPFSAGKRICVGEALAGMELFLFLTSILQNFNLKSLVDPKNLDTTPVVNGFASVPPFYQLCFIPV
# How it was run: as §1
# [12] = biological target: Cytochrome P450 2C19 (Homo sapiens) (UniProt P33261); experiment: qHTS for inhibitors of CYP2C19 against the NCATS DSHEA and TCM libraries (AID 1919974);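 further: luminescence from luciferin released by CYP2C19 oxidation of a pro-luciferin substrate; potency means the concentration at half of the fitted maximal effect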
# Chain of Cytochrome P450 2C19 (Homo sapiens) (P33261 whole entry, looked up): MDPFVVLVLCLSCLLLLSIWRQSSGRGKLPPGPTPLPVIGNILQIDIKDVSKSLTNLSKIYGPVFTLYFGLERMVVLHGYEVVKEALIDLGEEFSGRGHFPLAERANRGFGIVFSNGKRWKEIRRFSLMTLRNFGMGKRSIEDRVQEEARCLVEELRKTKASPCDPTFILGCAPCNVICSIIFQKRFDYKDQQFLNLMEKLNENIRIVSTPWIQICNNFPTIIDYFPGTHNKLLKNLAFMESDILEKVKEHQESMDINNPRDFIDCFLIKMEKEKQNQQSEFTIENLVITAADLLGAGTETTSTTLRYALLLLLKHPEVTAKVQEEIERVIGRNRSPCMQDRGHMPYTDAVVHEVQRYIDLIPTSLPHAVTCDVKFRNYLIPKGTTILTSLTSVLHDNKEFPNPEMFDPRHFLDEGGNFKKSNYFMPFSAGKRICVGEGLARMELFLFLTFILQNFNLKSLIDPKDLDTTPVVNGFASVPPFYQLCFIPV
# How it was run: as §1
# [13] = AP1 Signaling Pathway (AID 357; active means well fitted curve in either direction with a large enough effect, not every such curve was filed as active;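 further: ME-180 reporter cells stimulated with EGF at its EC50 level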); conditions: ME-180 AP-1-bla reporter, EGF-induced, beta-lactamase ratio, 5 h; at 7.69 µM (top of the series) unless noted
# How it was run: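 Beta-lactamase reporter under AP-1 response element, ME-180 background. Stimulus: EC50 EGF. Compound exposure 5 h, 37 °C. Detection: CCF4, 2.5 h RT, 460/530 nm. Values: AC50 from titration.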
# [14] = Stat Signaling Pathway (AID 446; active means well fitted curve in either direction with a large enough effect, not every such curve was filed as active;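 further: ME-180 cervical cancer cells given 40 pM IL-6 alongside compound; SIE-controlled beta-lactamase reporter measured as 460/530 nm FRET emission ratio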)
# How it was run: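 ME-180 cells carrying a SIE-driven beta-lactamase reporter are stimulated with 40 pM IL-6 for 5 h at 37C in the presence of compound. The 460/530 nm FRET substrate ratio is read after 2.5 h at RT. Data are normalised to 300 pM IL-6 and to 125 nM JAK inhibitor controls.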
# [15] = biological target: Glucocorticoid receptor (Homo sapiens) (UniProt P04150); experiment: GR-GFP Redistribution (AID 450;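 active means compounds whose dose series gives a full or clear partial fitted curve of increased nuclear translocation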; further: potency means the concentration at half of the fitted maximal effect); conditions: U2OS GR-GFP nuclear translocation, laser cytometry, 2 h
# Chain of Glucocorticoid receptor (Homo sapiens) (P04150 whole entry, looked up, the tested form may be a part): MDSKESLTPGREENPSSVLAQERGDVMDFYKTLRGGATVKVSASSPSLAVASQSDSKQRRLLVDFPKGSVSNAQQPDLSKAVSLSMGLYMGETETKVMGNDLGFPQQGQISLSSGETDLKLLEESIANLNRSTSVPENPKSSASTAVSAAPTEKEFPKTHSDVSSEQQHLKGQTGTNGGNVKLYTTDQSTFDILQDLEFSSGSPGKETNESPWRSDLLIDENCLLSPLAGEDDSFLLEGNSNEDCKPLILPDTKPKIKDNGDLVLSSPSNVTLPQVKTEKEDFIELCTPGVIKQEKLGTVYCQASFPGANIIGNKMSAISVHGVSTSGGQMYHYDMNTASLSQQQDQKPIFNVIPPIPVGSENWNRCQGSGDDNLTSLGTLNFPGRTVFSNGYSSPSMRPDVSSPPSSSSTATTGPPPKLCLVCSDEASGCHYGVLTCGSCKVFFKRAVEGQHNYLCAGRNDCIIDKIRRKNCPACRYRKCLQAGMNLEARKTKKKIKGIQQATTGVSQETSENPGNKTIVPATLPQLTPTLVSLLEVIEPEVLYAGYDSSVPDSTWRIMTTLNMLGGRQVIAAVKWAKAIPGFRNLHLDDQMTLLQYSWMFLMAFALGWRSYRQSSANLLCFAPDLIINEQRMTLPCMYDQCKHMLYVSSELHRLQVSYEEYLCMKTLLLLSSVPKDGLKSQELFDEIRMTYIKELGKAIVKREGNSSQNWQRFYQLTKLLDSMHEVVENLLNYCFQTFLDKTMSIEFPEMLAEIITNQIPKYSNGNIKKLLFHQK
# [16] = biological target: Glucocorticoid receptor (Homo sapiens) (UniProt P04150); experiment: GR-EFC Redistribution (AID 451; calls by dose curve; further: potency means the concentration at half of the fitted maximal effect); conditions: CHO-K1 GR-EFC translocation, beta-gal luminescence, 2 h
# How it was run: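 CHO-K1 cells expressing nuclear EA and GR-ED fragments of b-gal; compounds titrated up to 46 uM final, 2 h at 37 C. GR nuclear translocation read as complemented b-gal luminescence after 1 h RT detection.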
# [17] = biological target: Dual specificity protein kinase CLK4 (Homo sapiens) (UniProt Q9HAZ1); experiment: qHTS Assay for Inhibitors of CDC-like Kinase 4 (ADP-FP Assay) (AID 1795);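 further: recombinant human CLK4 phosphorylating RS repeat peptide at 1 µM ATP; nearly all actives have a fitted effect of over 60% in size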
# Chain of Dual specificity protein kinase CLK4 (Homo sapiens) (Q9HAZ1 whole entry, looked up): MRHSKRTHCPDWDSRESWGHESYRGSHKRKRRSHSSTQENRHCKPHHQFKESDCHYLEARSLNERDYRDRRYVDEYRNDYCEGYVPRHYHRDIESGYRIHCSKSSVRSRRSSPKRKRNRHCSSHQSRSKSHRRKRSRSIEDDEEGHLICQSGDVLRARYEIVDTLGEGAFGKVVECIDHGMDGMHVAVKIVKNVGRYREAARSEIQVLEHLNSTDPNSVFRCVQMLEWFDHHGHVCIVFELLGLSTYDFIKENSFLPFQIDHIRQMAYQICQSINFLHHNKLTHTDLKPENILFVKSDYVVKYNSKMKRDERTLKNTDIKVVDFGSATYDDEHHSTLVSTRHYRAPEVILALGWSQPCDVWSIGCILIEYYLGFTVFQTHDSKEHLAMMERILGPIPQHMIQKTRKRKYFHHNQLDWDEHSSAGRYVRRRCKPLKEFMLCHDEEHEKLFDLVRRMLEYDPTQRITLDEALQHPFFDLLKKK
# How it was run: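 Kinase activity was measured as ADP production using Transcreener orange tracer (4 nM) and ADP antibody (1 ug/mL) fluorescence polarization, with ADP calculated from a calibration curve. The 1 h reaction contained 6.25 nM Clk4, 1 uM ATP and 100 uM RS peptide at pH 7.5 with Mg2+.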
# [18] = biological target: Ubiquitin carboxyl-terminal hydrolase 1 (Homo sapiens) (UniProt O94782); experiment: Inhibitors of USP1/UAF1: Pilot qHTS (AID 504865);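 further: rhodamine fluorescence freed from ubiquitin-rhodamine substrate followed over time; top concentration of the series differs between compounds; nearly all actives have a fitted effect of over 35% in size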
# Chain of Ubiquitin carboxyl-terminal hydrolase 1 (Homo sapiens) (O94782 whole entry, looked up): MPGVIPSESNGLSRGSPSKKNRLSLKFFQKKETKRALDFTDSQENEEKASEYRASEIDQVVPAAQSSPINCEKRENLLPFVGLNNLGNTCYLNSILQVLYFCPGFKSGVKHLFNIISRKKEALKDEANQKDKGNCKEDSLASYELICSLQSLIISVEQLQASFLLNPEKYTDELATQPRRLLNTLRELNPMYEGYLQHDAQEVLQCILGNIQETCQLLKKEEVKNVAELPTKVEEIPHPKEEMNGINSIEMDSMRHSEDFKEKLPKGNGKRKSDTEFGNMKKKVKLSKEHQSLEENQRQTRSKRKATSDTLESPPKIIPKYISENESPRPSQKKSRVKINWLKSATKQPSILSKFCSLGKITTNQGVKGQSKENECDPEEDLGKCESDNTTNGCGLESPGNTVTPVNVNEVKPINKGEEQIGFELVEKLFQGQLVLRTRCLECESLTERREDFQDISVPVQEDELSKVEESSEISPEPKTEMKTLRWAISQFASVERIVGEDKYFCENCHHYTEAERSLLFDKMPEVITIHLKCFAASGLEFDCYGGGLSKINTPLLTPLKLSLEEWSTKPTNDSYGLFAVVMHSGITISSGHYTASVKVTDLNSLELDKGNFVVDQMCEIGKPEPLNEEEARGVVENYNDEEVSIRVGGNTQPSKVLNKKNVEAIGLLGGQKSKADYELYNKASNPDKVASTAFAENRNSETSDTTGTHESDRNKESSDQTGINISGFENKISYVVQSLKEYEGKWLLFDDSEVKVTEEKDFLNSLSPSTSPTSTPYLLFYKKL
# How it was run: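 Deubiquitinase activity followed as kinetic rhodamine fluorescence release from 150 nM Ub-Rho. 1 nM USP1/UAF1 with compound, after 15 min room-temperature preincubation, in HEPES pH 7.8 buffer containing TCEP, EDTA, BSA and Tween-20.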
# [19] = biological target: Glutathione peroxidase 1 (Homo sapiens) (UniProt P07203); experiment: Primary qHTS Assay for Inhibitors of Recombinant Selenoprotein Glutathione Peroxidase 1 (GPX1) (AID 1845191); further: nearly all actives have a fitted effect of over 65% in size
# Chain of Glutathione peroxidase 1 (Homo sapiens) (P07203 whole entry, looked up): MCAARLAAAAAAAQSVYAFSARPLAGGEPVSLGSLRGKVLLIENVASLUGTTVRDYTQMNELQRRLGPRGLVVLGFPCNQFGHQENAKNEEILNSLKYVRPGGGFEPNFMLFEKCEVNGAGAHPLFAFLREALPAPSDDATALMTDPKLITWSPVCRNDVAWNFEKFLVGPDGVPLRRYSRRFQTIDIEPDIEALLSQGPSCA
# How it was run: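 GR-coupled assay: compounds preincubated 30 min at room temperature with GPX1, then reaction started with CHP; final 10 nM GPX1, 1 mM GSH, 0.5 mM CHP, 0.5 mM NADPH, 100 nM GR, 0.01% BSA, pH 7.5 Tris buffer. NADPH fluorescence (340/450 nm) read at 0 and 15 min.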
smiles,measurement,setting,value
CCCCCC/C=C/CCCCCCCCCC(=O)O,outcome,[1],inactive
same,Potency,[2],inactive
same,Potency,[3],inactive
same,outcome,[4],inactive
same,max response,[5],3.83%
same,outcome,[6],inactive
same,Potency,[7],inactive
same,outcome,[8],inactive
same,outcome,[9],inactive
CC(=O)O[C@@H]1CC[C@@]2(C)[C@@H](CC[C@]3(C)[C@@H]2C(=O)C=C2[C@@H]4[C@@H](C)[C@H](C)CC[C@]4(C)CC[C@]23C)[C@@]1(C)C(=O)O,outcome,[10],inactive
same,outcome,[1],inactive
same,Potency,[3],inactive
same,Potency,[11],14.1 µM (active)
same,Potency,[12],3.55 µM (active)
same,max response,[5],-0.124%
same,outcome,[6],inactive
same,Potency,[7],inactive
COCCn1c(=O)c(CCc2ccccc2)nc2cnc(OCc3ccccc3)nc21,"activity change, negative = inhibition",[13],-21.6%
same,outcome,[14],inactive
same,Potency,[15],> 9.22 µM
same,Potency,[16],> 46 µM
same,Potency,[17],inactive
same,Potency,[18],inactive
COc1cccc(N2CCN(C(=O)Cn3ncc4c3-c3ccccc3OC4)CC2)c1,Potency,[19],inactive
OC[C@H]1O[C@@H](c2ccc(F)c(Cc3cc4ccccc4s3)c2)[C@H](O)[C@@H](O)[C@@H]1O,Potency,[19],inactive
CCCCCCCCCC(=O)OCCN1CCN(CC/C=C2\c3ccccc3Sc3ccc(C(F)(F)F)cc32)CC1,Potency,[19],inactive
CCCCCCCCn1cc(CC(N)=O)c2cc(-c3cccc(C)c3)ccc21,Potency,[19],inactive
COc1ccc(-c2cc(-c3ccc4c(c3)NC(=O)CO4)nc3c2COc2ccc(C)cc2-3)cc1,Potency,[19],inactive
Clc1ccc(-c2csc(NN=C3CCCC3)n2)cc1,Potency,[19],inactive
Cc1cccc(N2C(=O)N(Cc3ccc(C(C)(C)C)cc3)c3ccccc3S2(=O)=O)c1,Potency,[19],inactive
COc1cccc(C(c2sc3nc(-c4ccco4)nn3c2O)N2CCN(C)CC2)c1 (configuration not stated),Potency,[19],inactive
CCC(Sc1nnc2c(n1)[nH]c1ccccc12)C(=O)N1c2ccccc2Sc2ccccc21 (configuration not stated),Potency,[19],inactive
